High-throughput results from PubChem BioAssay.
Shown are actives, neighbours in structure and some others; about 1.6% of the full set was active somewhere.
KCNQ2 pot: KCNQ2 (rat) channel potentiation; O88943; CHO-K1 KCNQ2, FluxOR thallium flux fluorescence; hits give high values; B-score at 10 µM; 310,000 compounds, 0.54% hits;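 active = fluorescence ratio B-score at least 3 SD of library B-scores, with initial fluorescence B-score within 3 of them, cut at about 5.3 in these data; same plate scores as AID 2156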;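 note: B-score of peak minus minimum over baseline fluorescence ratio after K+ and Tl+ stimulus; positive B-score means potentiation of KCNQ2 with more thallium influx and brighter signal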
KCNQ2 block: KCNQ2 (rat) channel inhibition. 310,000 compounds, 1.1% hits. AID 2156. B-score at 10 µM. O88943. CHO-K1 KCNQ2, FluxOR thallium flux, 20 min; hits give low values;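 active = fluorescence ratio B-score at most minus 3 library SDs, with starting brightness B-score within 2 library SDs, cut at about -5.5 in these data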
Kir21 confirm: confirmation of mouse Kir2.1 potassium channel inhibitors; AID 2032; Kir2.1-expressing cells, FluxOR thallium flux fluorescence; hits give low values; Tl flux remaining, % of negative control (hits give low values), % at 10 µM; shares compounds with KCNQ2 pot; 2,300 compounds, 41% hits;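 active = Primary-screen hit whose thallium flux fell at least 3 control SD below untreated wells in both duplicates, with normal baseline fluorescence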
Target sequence (P35561 whole entry, looked up): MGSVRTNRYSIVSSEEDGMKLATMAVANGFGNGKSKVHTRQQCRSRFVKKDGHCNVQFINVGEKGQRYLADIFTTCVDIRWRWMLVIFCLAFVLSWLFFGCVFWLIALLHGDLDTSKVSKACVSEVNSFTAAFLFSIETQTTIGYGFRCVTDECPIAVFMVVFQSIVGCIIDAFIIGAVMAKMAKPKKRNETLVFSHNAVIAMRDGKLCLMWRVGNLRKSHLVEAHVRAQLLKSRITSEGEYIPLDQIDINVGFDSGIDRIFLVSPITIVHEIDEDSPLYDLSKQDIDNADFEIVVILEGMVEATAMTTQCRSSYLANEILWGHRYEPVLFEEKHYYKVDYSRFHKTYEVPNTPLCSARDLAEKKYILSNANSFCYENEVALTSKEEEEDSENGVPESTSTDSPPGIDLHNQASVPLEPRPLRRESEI
HEK293 Tl flux: parental HEK293 activity in Kir2.1 inhibitor counter-screen | FluxOR signal as % of negative control (100 = no effect), % at 10 µM | 2,300 compounds, 19% hits | shares compounds with KCNQ2 pot | parental HEK293 cells, FluxOR thallium flux fluorescence; 0% = unstimulated blank wells;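 active = dye signal at least 3 control SD above or below untreated wells in both duplicates, raw fluorescence within 3, either direction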;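 note: percent is based on the flux ratio of peak minus minimum fluorescence over baseline F0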
CHO-K1 ctr: alters thallium flux in parental CHO-K1 cells, KCNQ2 counter-screen; shares compounds with KCNQ2 pot; FluxOR thallium flux fluorescence; zero = vehicle mean+3SD, 100% = vehicle-minus-blank window; activity increase over 3SD of controls, % at 10 µM; 1,200 compounds, 43% hits; AID 2282;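 active = signal rise of at least 3 SD above the untreated control mean, in both duplicate wells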;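 note: counter screen of KCNQ2 potentiator hits so any rise reflects channel-independent effects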
KCNQ1 pot spec: tests whether KCNQ2 potentiators also act on human KCNQ1; 1,200 compounds, 28% hits; activation over 3SD threshold, % at 10 µM; shares compounds with KCNQ2 pot; AID 2283; CHO KCNQ1 stable, FluxOR thallium flux fluorescence; beyond 3SD, as % of vehicle-control signal;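 active = fluorescence ratio rise of at least 3 SD of vehicle wells above their mean, in both replicate wells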
KCNQ2 pot confirm: confirmation of rat KCNQ2 potassium channel potentiators; potentiation, less the hit threshold, % at 10 µM; shares compounds with KCNQ2 pot; CHO-KCNQ2 cells, FluxOR thallium flux fluorescence; 1,200 compounds, 68% hits;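 active = fluorescence ratio rising 3 SD or more over the vehicle control mean in both replicates, plus primary screen hit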;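 note: peak minus minimum thallium fluorescence divided by baseline after K/Tl stimulus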
Kir21 spec: selectivity of KCNQ2 potentiators: effect on mouse Kir2.1; activity over 3SD threshold, % at 10 µM; AID 2345; 1,200 compounds, 2% hits; HEK293 Kir2.1, FluxOR thallium flux fluorescence; shares compounds with KCNQ2 pot;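 active = fluorescence ratio rise of at least 3 SD above the vehicle-control mean, seen in both replicates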
KCNQ2 W236L pot: rat KCNQ2 W236L mutant potentiation by KCNQ2 potentiators; shares compounds with KCNQ2 pot; CHO KCNQ2-W236L, automated patch clamp current; 940 compounds, 10% hits; current increase over 3SD of negative controls (%), hits give high values, % at 25 µM;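 active = current increase at least 3 SD of the untreated controls above them in both duplicate recordings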
Large screens that a line does not name were inactive (follow-up assays come after a bar, where shown).

CCN1CCCC(OC(=O)c2cc(-c3ccccc3Cl)nc3ccccc23)C1 (configuration not stated)	none (no result: KCNQ2 pot)
Cc1ccc(-c2nc3c(Cl)cc(Cl)cc3c(=O)n2O)cc1	KCNQ2 pot 16.6 | Kir21 confirm inactive | HEK293 Tl flux 541.5% | CHO-K1 ctr 4.1 | KCNQ1 pot spec 2.4 | KCNQ2 pot confirm 102.5 | Kir21 spec 0.8 | KCNQ2 W236L pot inactive
Oc1ccccc1CN1CCC(C(O)(c2ccccc2)c2ccccc2)CC1	none (no result: KCNQ2 pot)
COc1ccc(NC(=S)NC(=O)c2ccc(Br)o2)cc1	KCNQ2 pot 8.5 | Kir21 confirm inactive | HEK293 Tl flux 200% | CHO-K1 ctr inactive | KCNQ1 pot spec inactive | KCNQ2 pot confirm 39 | Kir21 spec inactive | KCNQ2 W236L pot inactive
Cc1cc2nc3n(c2cc1C)CC1CC(C(=O)NCC2CC2)N(C)C31 (configuration not stated)	none (no result: KCNQ2 pot)
COc1ccc(CN2CCCC(C(=O)c3cccc(C(F)(F)F)c3)C2)cc1O (configuration not stated)	none (no result: KCNQ2 pot) | Kir21 confirm 40% | HEK293 Tl flux inactive
O=C(CC1CCCC1)N1CCCC(Nc2ccc(F)cc2)C1 (configuration not stated)	none
O=C(c1cc2ccccc2cc1O)N1CCN(c2ccc([N+](=O)[O-])cc2)CC1	none (no result: KCNQ2 pot)
Cc1noc(C)c1COC(=O)c1cccc(N(C)C)c1	none
CC(=O)Nc1ccc(C(=O)CN2C(=O)CSC2=O)cc1	none (no result: KCNQ2 pot)
